{
  "source": "ChEMBL document CHEMBL3988442",
  "about": "“University of Dundee, Small-Polar-MMV Screening Library” (2021)",
  "note": "About 13,000 (27%) of roughly 48,000 compounds showed an effect of 50% or more. Some of the results follow.",
  "data": [
    {"tested_on": "Wolbachia pipientis", "assay": "Anti-Wolbachia Cell-Based Screen", "format": "functional", "set-up": "scale not given: in the data most compounds retested in dose-response had high values", "settings": "5 µM", "units": {"Percent Effect": "%"}, "values": [
      {"smiles": "COCCCC1(CO)CCCN(CCc2ccccc2)C1", "note": "(configuration not stated)", "Percent Effect": -12.43},
      {"smiles": "CCOCCS(=O)(=O)N(CC)Cc1ccc(Cl)s1", "Percent Effect": -4.367},
      {"smiles": "CCc1nnc2n1CCN(C(=O)CN(C)C1CC1)C2", "Percent Effect": 84.19},
      {"smiles": "CCCn1[nH]cc/c1=N\\C(=O)CN1CCCC1c1cccn1C", "note": "(configuration not stated)", "Percent Effect": -13.94},
      {"smiles": "COC(=O)NC1(C(=O)Nc2ccc(-c3ncc[nH]3)cc2)CCCC1", "Percent Effect": 5.421},
      {"smiles": "O=C1OCCN1CCS(=O)(=O)c1cccc(Br)c1", "Percent Effect": -18.91},
      {"smiles": "COc1ccc(CN2CCC3(CCCNC3)C2)cc1Cn1cccn1", "note": "(configuration not stated)", "Percent Effect": -22.52},
      {"smiles": "COC(=O)c1cccc(S(=O)(=O)NC(=O)CC2CCCC2)c1", "Percent Effect": 1.549},
      {"smiles": "O=C(NC1CCCC1)N1CC[C@H]2[C@H]1CCN2c1nncs1.O=C(O)C(F)(F)F", "Percent Effect": 1.453},
      {"smiles": "Cc1ccn(-c2ccccc2NCc2ncc[nH]2)n1", "Percent Effect": -9.69},
      {"smiles": "CCOCC1CN(S(=O)(=O)Cc2ccccc2)Cc2nccn2C1", "note": "(configuration not stated)", "Percent Effect": 112.8},
      {"smiles": "O=C(c1ccc2c(c1)OCO2)N1CCCC(Nc2ccc(F)cc2)C1", "note": "(configuration not stated)", "Percent Effect": -14.66},
      {"smiles": "Nc1nc(N2CCCCC2)ncc1C(=O)NCc1ccc(F)c(Cl)c1", "Percent Effect": 94.05},
      {"smiles": "Cn1cc(CN2CCCC3(COCCN(Cc4c[nH]nn4)C3)C2)cn1.O=C(O)C(F)(F)F.O=C(O)C(F)(F)F", "note": "(configuration not stated)", "Percent Effect": -3.726},
      {"smiles": "CCN(CC)C(=O)CN(C)C1CCc2ccccc21", "note": "(configuration not stated)", "Percent Effect": -5.842},
      {"smiles": "CC(=O)N1CCOC(c2ccnc(N(C)C)n2)C1", "note": "(configuration not stated)", "Percent Effect": 93.18},
      {"smiles": "CCCc1nc(C(=O)N2C[C@H](CO)C[C@H](CN3CCOCC3)C2)cs1", "Percent Effect": -13.1},
      {"smiles": "NS(=O)(=O)c1ccc(F)c(C(=O)NCCSC2CCCCC2)c1", "Percent Effect": -0.4963},
      {"smiles": "CC1CCCN(CCNC(=O)c2ccn(-c3cccc(F)c3)n2)C1", "note": "(configuration not stated)", "Percent Effect": 71.46},
      {"smiles": "Cc1noc(-c2cccnc2N(C)Cc2ccc([S+](C)[O-])cc2)n1", "note": "(configuration not stated)", "Percent Effect": 9.143},
      {"smiles": "Cn1cc(CN2C[C@@H]3COC[C@]3(C(=O)NCCc3ccccc3)C2)cn1.O=C(O)C(F)(F)F", "Percent Effect": 92.46},
      {"smiles": "Cc1ccc2cc(C3(O)CCN(C(=O)[C@@H]4CCCCN4)CC3)ccc2n1", "Percent Effect": -9.232},
      {"smiles": "Cc1nc(NC2CCCC2)cc(C2CCN2c2ncccn2)n1", "note": "(configuration not stated)", "Percent Effect": 84.97},
      {"smiles": "COCCCC(=O)N1CC(=O)Nc2cc(Br)ccc21", "Percent Effect": -0.04468},
      {"smiles": "COc1nn(C)c2c1CCCN(S(=O)(=O)c1cccs1)C2", "Percent Effect": 2.697},
      {"smiles": "O=C(c1cc(C2CC2)[nH]n1)N1CCN(Cc2ccncc2)CC1", "Percent Effect": 106.7},
      {"smiles": "CC(C)=CCS(=O)(=O)Cc1ccn(-c2cccc(F)c2)n1", "Percent Effect": -8.164},
      {"smiles": "Cc1ccnn1CC(=O)N1CCN(C2CCc3ccccc3C2)CC1", "note": "(configuration not stated)", "Percent Effect": -4.494},
      {"smiles": "CN1CCOC(C(=O)Nc2nc(-c3ccc4c(c3)CCC4)n[nH]2)C1", "note": "(configuration not stated)", "Percent Effect": -12.56},
      {"smiles": "CC(C)n1cnc2c1C(C(=O)NCCO)N(Cc1ccccc1)CC2.O=C(O)C(F)(F)F", "note": "(configuration not stated)", "Percent Effect": 2.168},
      {"smiles": "Cc1n[nH]c(C)c1CNC(=O)NC1CCCCC1", "Percent Effect": -5.785},
      {"smiles": "CC1CCCN(C(=O)NCC(F)F)C1", "note": "(configuration not stated)", "Percent Effect": -0.801},
      {"smiles": "O=C(NCCSC1CCCC1)c1cc(Cl)ccn1", "Percent Effect": 3.584},
      {"smiles": "CN(Cc1ccsc1)C(=O)c1ccc(S(=O)(=O)NC(C)(C)C)cc1", "Percent Effect": 98.59},
      {"smiles": "Cc1nc(C(=O)N2CCC(c3cc(CCO)n(C)n3)C2)co1", "note": "(configuration not stated)", "Percent Effect": 113},
      {"smiles": "C1CN(c2nc(C3CC3)no2)CCN(C2CCOCC2)C1", "Percent Effect": 3.883},
      {"smiles": "COc1cccc2c1OCC(CNC(=O)CNC(N)=O)C2", "note": "(configuration not stated)", "Percent Effect": -0.3476},
      {"smiles": "CCOCCNC(=O)c1cccnc1N1CCCC1c1ccccn1", "note": "(configuration not stated)", "Percent Effect": 122.4},
      {"smiles": "COc1ccc2cccc(CC(=O)NCCCc3n[nH]c(C)n3)c2c1", "Percent Effect": -4.195},
      {"smiles": "C[C@@H]1CN(C(=O)c2ccncc2)CC[C@@]1(O)C1CCOCC1", "Percent Effect": -11.61},
      {"smiles": "O=C(c1ccoc1)N1CC[C@H]2C[C@@H](c3nnc(C4CC4)o3)O[C@@H]2C1", "Percent Effect": 103},
      {"smiles": "CN(Cc1ccco1)C(=O)CN1CCOC(Cn2cccn2)C1", "note": "(configuration not stated)", "Percent Effect": 126.4},
      {"smiles": "CC(=O)N1CCN([C@@H]2CC[C@@H](NC(=O)c3ccc(C)nc3)[C@H]2O)CC1", "Percent Effect": 126.1},
      {"smiles": "CSc1ccc(NS(=O)(=O)c2cnn(C)c2)cn1", "Percent Effect": -3.394},
      {"smiles": "CCC(=O)N1CC[C@H]2C(=O)N(Cc3ccc(OC)cc3)CCO[C@H]2C1", "Percent Effect": 5.242},
      {"smiles": "Cc1c(S(=O)(=O)N2CCCC2c2nnc(-c3ccsc3)o2)cnn1C", "note": "(configuration not stated)", "Percent Effect": 130.9},
      {"smiles": "O=C(c1cscn1)N1C[C@@H]2C[C@@H](c3nnc(C4CC4)o3)O[C@@H]2C1", "Percent Effect": -5.593},
      {"smiles": "CNC(=O)C(C)S(=O)(=O)Cc1csc(-c2cccs2)n1", "note": "(configuration not stated)", "Percent Effect": -15.96},
      {"smiles": "Cc1nc(C)n(CC2CN(CCOCC(F)(F)F)CCO2)n1", "note": "(configuration not stated)", "Percent Effect": -2.106},
      {"smiles": "NC(=O)c1c(NC(=O)CCC(=O)O)sc2c1CCc1ccccc1-2", "Percent Effect": 188.5},
      {"smiles": "CCS(=O)(=O)NC1CCc2c(ccc(=O)n2CC2CC2)C1", "note": "(configuration not stated)", "Percent Effect": 2.839},
      {"smiles": "COc1cc(C(=O)NCCc2ccccc2OC)on1", "Percent Effect": 0.865},
      {"smiles": "CN(C)c1cc(C(=O)Nc2ccccc2C(=O)NC(C)(C)C)ccn1", "Percent Effect": 0.03536},
      {"smiles": "Cc1cccc(NC(=O)CNC(=O)Cn2ncc(Cl)c(Cl)c2=O)c1C", "Percent Effect": -3.817},
      {"smiles": "CCC(NC1CSCCSC1)c1ccc(S(C)(=O)=O)cc1", "note": "(configuration not stated)", "Percent Effect": 107.2},
      {"smiles": "Cc1cc(C(=O)N(Cc2c(C)nn(C)c2C)C(C)C)nc(C)n1", "Percent Effect": 12.98},
      {"smiles": "CC(=O)NCCNC(=O)NCc1ccc(Br)cc1Cl", "Percent Effect": -4.256},
      {"smiles": "CCOCC(=O)Nc1cc(-c2cccc(F)c2F)n[nH]1", "Percent Effect": 91.5},
      {"smiles": "Cn1cccc1C(=O)N1CCC2(CCCN(CC3CCC3)C2=O)C1", "note": "(configuration not stated)", "Percent Effect": 0},
      {"smiles": "Cl.O=C(CCC1CCCC1)NCCn1nc(C2CCNC2)c2nccnc21", "note": "(configuration not stated)", "Percent Effect": -7.206},
      {"smiles": "CCCN1CCC(Cc2noc(-c3cc4cccnc4nc3C)n2)CC1", "Percent Effect": 109.3},
      {"smiles": "Cn1c(SCc2noc(C(C)(C)C)n2)nnc1C1CCS(=O)(=O)C1", "note": "(configuration not stated)", "Percent Effect": 11.73},
      {"smiles": "Cc1cc(C(=O)NC2(c3cccc(F)c3)CCOCC2)no1", "Percent Effect": -27.95},
      {"smiles": "COCCOC(=O)N1CCN2C[C@@H](CO)[C@H](c3ccccc3)[C@H]2C1", "Percent Effect": 99.06},
      {"smiles": "Cc1ccc2c(c1)C(NC1CCN(C)CC1)CCCO2", "note": "(configuration not stated)", "Percent Effect": 0.3143},
      {"smiles": "O=C(c1ccccc1)N(CC1CC1)c1cccnc1", "Percent Effect": 119.1},
      {"smiles": "O=C(NCC1CCOCC1)[C@@H]1C[C@@H]2[C@@H](CCN2Cc2nccs2)O1.O=C(O)C(F)(F)F", "Percent Effect": 97.65},
      {"smiles": "COc1cccc(-c2n[nH]cc2C(=O)NC(C)c2n[nH]c(C)n2)c1", "note": "(configuration not stated)", "Percent Effect": 6.595},
      {"smiles": "OC1(CN2CCCC2)CCCN(c2ncnc3[nH]cnc23)C1", "note": "(configuration not stated)", "Percent Effect": -10.69},
      {"smiles": "Clc1ccc(-c2c[nH]c([C@@H]3COCCN3)n2)cc1", "Percent Effect": -8.999},
      {"smiles": "COC(=O)c1cccc2nc([C@H]3CCN(C4CCN(C)CC4)C3)oc12", "Percent Effect": -2.242},
      {"smiles": "CCc1nnc2ccc(NCC3(O)CCOCC3)nn12", "Percent Effect": -3.397}
    ]}
  ]
}
